14-3-3 Bad inh: inhibitors of 14-3-3 zeta/Bad binding, primary screen, biochemical, TR-FRET, bovine 14-3-3 zeta; 14-3-3 protein zeta/delta (Bos taurus), P63103; TR-FRET 14-3-3zeta/Dy647-pBad peptide displacement, 1 h; inhibition, % at 21.7 µM; 220,000 tested, 0.71% active;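 active = inhibition above about 70%, limit read from the data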
NCF1 inh: p47phox/p22phox peptide binding inhibitors, primary screen, biochemical, uHTS, NADPH oxidase regulatory subunit | Neutrophil cytosol factor 1 (Homo sapiens), P14598 | fluorescence polarization, 2 h | inhibition, % at 24.7 µM | 220,000 tested, 0.53% active | AID 1274, 2008
Mcl1 Bid PPI: Mcl-1/Bid binding inhibitors, primary screen, biochemical, TR-FRET, 1536-well; TR-FRET Mcl-1/Bid-Dy647 peptide binding; inhibition, % at 21.7 µM; 220,000 tested, 0.97% active; AID 1021, 2008;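 active = compounds that cut the binding signal by more than half at the single screening dose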;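 also: His-tagged Mcl-1 with europium anti-His antibody binding Bid BH3 peptide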
Target sequence (Q07820 whole entry, looked up): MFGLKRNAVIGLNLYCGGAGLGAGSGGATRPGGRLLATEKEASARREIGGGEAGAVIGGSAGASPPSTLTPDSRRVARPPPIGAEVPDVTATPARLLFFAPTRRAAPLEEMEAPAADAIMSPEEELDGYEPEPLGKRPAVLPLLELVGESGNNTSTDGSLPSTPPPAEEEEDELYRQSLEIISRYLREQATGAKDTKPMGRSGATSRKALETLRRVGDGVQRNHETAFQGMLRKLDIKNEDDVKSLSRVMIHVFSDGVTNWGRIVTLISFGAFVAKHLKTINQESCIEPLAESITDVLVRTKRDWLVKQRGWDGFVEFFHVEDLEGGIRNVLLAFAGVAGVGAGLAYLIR
eIF4E-4G inh: eIF4E–eIF4G protein interaction inhibitors, primary screen, biochemical, uHTS, TR-FRET, eIF4GI fragment; inhibition, % at 21.7 µM; TR-FRET eIF4E-eIF4GI(517-606) binding, 2 h; AID 782, 2007; 220,000 tested, 0.37% active
Mcl1 Noxa PPI: Mcl-1/Noxa binding inhibitors, primary screen, biochemical, TR-FRET, 1536-well; inhibition, % at 21.7 µM; 220,000 tested, 1.5% active; TR-FRET Mcl-1/Noxa peptide binding, 2 h; Induced myeloid leukemia cell differentiation protein Mcl-1 (Homo sapiens), Q07820;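 active = compounds that cut the protein-peptide binding signal by more than 50% relative to plate controls in a single-dose test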;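 also: His-tagged Mcl-1 with rhodamine Noxa BH3 peptide and terbium anti-His antibody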
Bim-Mcl-1: inhibitors of Bim peptide binding to Mcl-1, primary screen, biochemical, bead-based flow cytometry, multiplex. 190,000 tested, 0.1% active. Bim peptide-Mcl-1 binding. inhibition, % at 10 µM. Induced myeloid leukemia cell differentiation protein Mcl-1 (Homo sapiens), Q07820; in the data active = inhibition above about 40%
Large screens that a line does not name were inactive. Compounds with a hit are over-represented: about 3.3% of the library has one in this group of screens.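 The calls were made as follows, unless noted: active = inhibition above about 30% (limit read from the data); inactive = the rest.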

Cc1cc(/C=C(/C#N)c2nc3ccccc3[nH]2)c(C)n1-c1cc(C(=O)O)cc(C(=O)O)c1	Mcl1 Noxa PPI 52
O=C(O)/C(=C\c1ccccc1Cl)c1ccc(S(=O)(=O)N2CCCCC2)s1	Mcl1 Noxa PPI 62
CCOc1ncccc1C(=O)OCC(=O)c1ccc(C)c(C)c1	none
Cc1cc(C)c[n+](-c2[nH]c(=O)sc2/C=N/N=C(\N)[S-])c1	none
O=C(Cc1ccc(F)cc1)Nc1nnc(SCC(=O)NC2CCCC2)s1	Mcl1 Bid PPI 72
O=[N+]([O-])c1ccccc1/C=C/C=N/n1c(-c2ccccc2)n[nH]c1=S	Mcl1 Noxa PPI 73.4
COc1ccc(C2C(C#N)=C(N)OC3=C2C(=O)CC(C)C3)c(OC)c1OC (centres undefined)	Mcl1 Bid PPI 53
CC(C)CN(C(=O)COC(=O)c1cc2c(s1)CCC2)C1CCS(=O)(=O)C1 (centres undefined)	Mcl1 Noxa PPI 55
O=C(CN1CCOCC1)N/N=C/c1ccc(-c2cccc(Cl)c2Cl)o1	14-3-3 Bad inh 77.4 (no result: Bim-Mcl-1)
CNC(=O)CC1C(=O)N(c2ccc(OC)cc2)C(=S)N1NC(=O)c1cccc(F)c1 (centres undefined)	Mcl1 Bid PPI 98.9 (no result: Bim-Mcl-1)
CCOC(=O)c1cc(-c2ccc(N3CCOCC3)cc2)nn1-c1ccccc1	none
C(#Cc1ccccc1)C[N+]1(CC#Cc2ccccc2)CCCC1	none
COC(=O)c1sccc1NC(=O)c1cc(C)on1	Mcl1 Bid PPI 62.8
CN(C)c1ccc(-c2nn3c(-c4ccc(Cl)cc4Cl)nnc3s2)cc1	Mcl1 Bid PPI 93, Mcl1 Noxa PPI 87
O=[N+]([O-])c1ccc(C2Nc3cccc4cccc(c34)N2)cc1	Mcl1 Noxa PPI 67
NC(=O)c1ccc(NC(=O)c2cccc3c2OCCCO3)cc1	none (no result: Bim-Mcl-1)
CCOC(=O)Cn1nc(C)c(NC(=O)c2ccc([N+](=O)[O-])c(C)c2)c1C	none
O=C1C2CC=CCC2C(=O)N1c1ccc(N2CCN(c3ccccn3)CC2)c([N+](=O)[O-])c1 (centres undefined)	none
CCCCCc1nc2c(=O)[nH]c3ccccc3c2o1	Mcl1 Noxa PPI 77
O=C(O)[C@H](Cc1ccccc1)N1Cc2ccccc2C1=O	Mcl1 Bid PPI 72.3
CCc1[nH]c(=O)c(C#N)c2c1CCCC2	NCF1 inh 33 (no result: 14-3-3 Bad inh, eIF4E-4G inh)
O=c1c2ccccc2sn1-c1ccc(S(=O)(=O)N2CCCC2)cc1	NCF1 inh 30
O=C(NCc1ccccc1)c1onc(CSc2ccccc2)c1C(=O)NCC1CC1	none (no result: Bim-Mcl-1)
COc1cccc(/C=N/NC(=O)COc2cccc3cccnc23)c1O	none
Cc1cccc(N2C(S)=C(C#N)C(=O)NC2c2ccco2)c1 (centres undefined)	none
CCOC(=O)C1=C(CP(=O)(c2ccccc2)c2ccccc2)NC(=O)NC1c1ccc(Cl)cc1 (centres undefined)	none
COc1cc(/C=C2\SC(=N)N(c3ccc(F)cc3)C2=O)ccc1O	Mcl1 Noxa PPI 53.2
CCc1ccc(NC(=O)COc2ccc(/C=C(/C#N)c3nc4ccccc4[nH]3)cc2OC)cc1	Mcl1 Bid PPI 56
c1ccc2c(c1)ncn2CCCOc1ccc2c(c1)CCC2	none
O=C(COc1ccccc1[N+](=O)[O-])NNC(=O)Nc1cccc2ccccc12	none
Cc1ccc(-c2nn3c(C)nnc3s2)cc1NC(=O)c1ccc(-c2cccc(Cl)c2)o1	none
CCOc1ccccc1Nc1nc(-c2sc(NC(=O)c3cccc(Cl)c3)nc2C)cs1	14-3-3 Bad inh 71
CCCCNC(=O)c1cc2n(n1)C(C(F)(F)F)CC(c1ccccc1)N2 (centres undefined)	NCF1 inh 57.4
CCNC(=S)N=Nc1c(O)[nH]c2ccc([N+](=O)[O-])cc12	none
COc1cc(/C=C2\SC(=S)N(C(Cc3ccccc3)C(=O)O)C2=O)ccc1O (centres undefined)	Mcl1 Bid PPI 56 (no result: Bim-Mcl-1)
CC(C)CNC(=O)c1c(N)n(/N=C/c2ccccn2)c2nc3ccccc3nc12	Mcl1 Bid PPI 56
